# ALDH1A1 inh: qHTS Assay for Inhibitors of Aldehyde Dehydrogenase 1 (ALDH1A1) | Aldehyde dehydrogenase 1A1 (Homo sapiens), P00352 | Purified ALDH1A1, NADH fluorescence, propionaldehyde substrate | Potency, µM (series often up to 75.3 µM), for inactives: top-dose activity, negative = inhibition, actives largely listed as inhibitors | 220,000 compounds, 7.3% hits | AID 1030, 2008;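 further: potency means the concentration at half of the fitted maximal effect; plate controls were no enzyme wells and a reference inhibitor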
# HPGD inh: qHTS Assay for Inhibitors of HPGD (15-Hydroxyprostaglandin Dehydrogenase) | purified HPGD, NADH fluorescence kinetic, PGE2 substrate | Potency, µM, without a hit: top-dose activity change, negative = inhibition, actives largely listed as inhibitors | 150,000 compounds, 4.3% hits | AID 894, 2007; further: potency means the concentration at half of the fitted maximal effect
# Target sequence (P15428 whole entry, looked up): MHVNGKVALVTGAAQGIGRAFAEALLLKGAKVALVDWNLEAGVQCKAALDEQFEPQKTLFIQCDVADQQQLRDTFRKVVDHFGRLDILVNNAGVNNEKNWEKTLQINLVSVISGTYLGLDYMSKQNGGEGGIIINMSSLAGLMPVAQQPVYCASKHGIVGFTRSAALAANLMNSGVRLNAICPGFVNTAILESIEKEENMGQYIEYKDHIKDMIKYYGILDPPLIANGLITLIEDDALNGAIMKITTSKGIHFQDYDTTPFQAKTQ
#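 20 nM HPGD preincubated 15 min at room temperature with compound in 50 mM Tris-HCl pH 8, 0.01% Tween 20. Started with 1 mM NAD+ and 30 uM prostaglandin E2; NADH fluorescence (360/450 nm) read 5 times over 30-s intervals, last minus first.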
# PNC assembly inh: High Content Assay for Compounds that inhibit the Assembly of the Perinucleolar Compartment. PC3M PTB-GFP, PNC prevalence imaging, 16 h; hits give low values. activity change (PNC), negative = inhibition, % at 10 µM. 140,000 compounds, 3.1% hits. AID 2417, 2010;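 active means readout at or below -70, meaning at least 70% loss of cells showing the perinucleolar compartment, a nuclear body marking cancer cells; inconclusive means readout between -30 and a set limit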;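 further: plate controls were DMSO wells for no effect and camptothecin positive control wells for full effect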
#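 Read-out is percentage of cells bearing a perinucleolar compartment, from automated 20x imaging of fixed, Hoechst-stained PC3M PTB-GFP cells. Cells were seeded 4 h, then exposed 16 h to compound (23 nl of library stock) in duplicate plates.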
# Starred values were filed as active, the others as inactive; i = inactive; ? = inconclusive; nt = no result shown; [ ] = dose if it differs, or a comment. Shown are actives, neighbours in structure and some others; about 11% of the full set was active somewhere. Unless noted, the call rests on the fitted dose curve; in most records, active means well fitted inhibition curve with a large enough effect (not every such curve was filed as active); inconclusive means small, poorly fitted or top-dose-only effect, or another doubt; inactive means no such curve, though single readings can be large or run the other way. Unless noted, on the % scale 0 is the no-effect control and ±100 the full control effect.
SMILES,ALDH1A1 inh,HPGD inh,PNC assembly inh
CN(C)CCCN(C(=O)c1cccc(N2C(=O)CCC2=O)c1)c1nc2cc3c(cc2s1)OCO3,-11%,nt,nt
Cc1ccc(S(=O)(=O)n2cnc3cc([N+](=O)[O-])ccc32)cc1C,4%,0%,-1
Cc1ccc(NC(=O)CCSc2ccccn2)cc1,-12%,-17%,?
O=C(NCc1ccc(F)cc1)c1ccc(Br)o1,16%,nt,nt
COc1ccc(-n2c(SCC(=O)Nc3cccc(S(N)(=O)=O)c3)nc3ccccc3c2=O)cc1OC,16%,nt,nt
CCOc1cc(/C=N/NC(=O)c2cccc([N+](=O)[O-])c2)ccc1OS(=O)(=O)c1ccccc1,?,-8%,41
CCOc1ccccc1N1CCN(C(=S)NCc2ccc(Cl)cc2)CC1,5%,nt,nt
CCOC(=O)c1cc(C)n(-n2cnnc2)c1C,-10%,-18%,-13
COc1ccc(NC(=O)N2CC[C@@]3(CCCN(C(=O)c4cnccn4)C3)C2)cc1,-2%,-1%,nt
O=C(COC(=O)C1(c2ccccc2F)CCCC1)NCc1cccs1,6%,nt,nt
O=C(CN1CCN(C(c2ccccc2)c2ccccc2)CC1)Nc1ccc(N2CCOCC2)cc1,-5%,nt,nt
O=C(O)/C=C\C(=O)Nc1ccccc1F,35µM*,-4%,-119*
O=C1OCCC1Sc1nnc(-c2ccc(Cl)cc2Cl)o1 (centres undefined),-4%,nt,nt
Cc1cccc(NC(=S)NNC(=O)c2csc3c2CCC(C)C3)c1 (centres undefined),22µM*,-8%,-17
Nc1ccc(C(=O)OCc2ccncc2)cc1[N+](=O)[O-],3%,nt,nt
NS(=O)(=O)O,15%,-14%,nt
Cc1ccc(-c2nnnn2C2C/C(=N\NC(N)=S)C3OCC2O3)cc1 (centres undefined),-9%,nt,nt
CCOC(=O)CSc1nnc(-c2cc(OC)c(OC)c(OC)c2)o1,1%,nt,nt
COc1ccc(N2CCN(C(=O)NC3CC(=O)N(c4ccc(OC)cc4)C3)CC2)cc1 (centres undefined),-6%,nt,nt
Oc1ccc(Nc2nc3ccccc3nc2Nc2ccc(O)cc2)cc1,?,-19%,1
COc1ccc(C)cc1C(=O)CCC(=O)Nc1ccccc1N1CCOCC1,28µM*,-12%,4
Cc1cnnn1-c1ccc(C(=O)CCl)cc1,0.89µM*,?,50
NC(=O)c1ccc(C(F)(F)F)cn1,-2%,nt,nt
CCOC(=O)CNNC(=O)Nc1ccc(Cl)c(Cl)c1,0%,-1%,10
CCC(CC)C(=O)c1c[nH]c(C(=O)NCC2CCCO2)c1 (centres undefined),4%,-25%,33
SMILES,ALDH1A1 inh,HPGD inh,PNC assembly inh
C[C@@H](C(=O)NCc1nc2ccccc2[nH]1)[C@@H]1C[C@@]1(C)[C@@H](NC(=O)OCc1ccccc1)c1ccccc1,?,-11%,nt
Cc1nc(-c2cccnc2)sc1C(=O)Nc1ccc(C(F)(F)F)cc1,1%,-6%,-13
CCC(=O)N1CCN(c2ccccc2NC(=S)NC(=O)c2cccc([N+](=O)[O-])c2)CC1,14µM*,nt,nt
O=C1CC(C(=O)Nc2cc(Cl)ccc2Cl)n2ncnc2N1 (centres undefined),-3%,nt,nt
O=[N+]([O-])c1ccccc1NCCNS(=O)(=O)c1ccc(Cl)cc1,?,-18%,42
CCCn1nc(C(=O)OCC(=O)Nc2ncc(Cl)c(C)c2Cl)c2ccccc2c1=O,?,-2%,-113*
O=C(c1ccc2snnc2c1)N1CCCCC1,-6%,16µM*,-100*
COc1ccc(NC(=O)/C=C/C(=O)O)c([N+](=O)[O-])c1,19µM*,nt,nt
COC(=O)C1C(=O)C2=C(CC1C)NC(C)=C(C(=O)OC1CCCCC1)C2c1ccc(N(C)C)cc1 (centres undefined),8.9µM*,-16%,-100*
CCCCn1c(-c2ccco2)n[nH]c1=S,?,?,-1
Cc1ccc(-c2n[nH]c(=S)n2/N=C\c2ccco2)cc1,-6%,22µM*,?
Fc1ccc(-c2n[nH]c(=S)n2/N=C/c2c[nH]c3ccccc23)cc1,?,2.8µM*,29
Cc1ccc(/C(O)=C2\C(=O)C(=O)N(CC(C)O)C2c2ccc(N(C)C)cc2)cc1 (centres undefined),?,-15%,-13
Cc1cc2c(nc1C)CCCCN2C[C@H](C)O/N=C\[C@@H](C)[C@H](OCc1ccccc1)C(C)C,-6%[13.5 µM],nt,nt
Cc1nnc(NC(=O)CCC(=O)NCc2ccco2)s1,?,-13%,4
CCOC(=O)N1CCN(C(=O)CSc2ccc(-c3ccc(OC)cc3)nn2)CC1,-4%,nt,nt
NC(=O)CN(c1ccccc1)C1SC(=O)N(Cc2ccccc2)C1=O (centres undefined),?,-5%,17
Cc1cccc(NC(=O)N(Cc2cc3cc(C)ccc3[nH]c2=O)CC2COCCO2)c1 (centres undefined),32µM*,nt,nt
CCCCNC(=O)c1onc(CSc2ccccc2F)c1C(=O)O,6%,-18%,16
O=C(CCCOc1ccc(Cl)cc1Cl)NCc1ccncc1,20µM*,nt,nt
C=CCN1C(=O)C(C)(C)N(C(C)=O)c2ccccc21,0%,-1%,75
CN[C@@H]1[C@H](O[C@@H]2O[C@H](C)[C@@](O)(CO)[C@H]2O[C@H]2[C@H](O)[C@H](O)[C@H](N=C(N)N)[C@@H](O)[C@@H]2N=C(N)N)O[C@@H](CO)[C@H](O)[C@H]1O,10µM*,0%,nt
Cc1ccc(-n2c(C)cn(C(=O)c3ccccc3)c2=S)cc1,-1%,-11%,?
O=C(CCSCCc1ccccn1)Nc1ccc(Br)cn1,-3%,-10%,30
CCOc1ccc2nc(SC3CC(=O)N(c4ccc(C)cc4)C3=O)sc2c1 (centres undefined),2.2µM*,-6%,3
SMILES,ALDH1A1 inh,HPGD inh,PNC assembly inh
Cc1ccc(CNC(=O)C(=O)NCC2OCCN2C(=O)c2cccs2)cc1 (centres undefined),0%,-11%,77
O=C(O)CC/C(=C\c1ccc(N2CCOCC2)c([N+](=O)[O-])c1)c1nc2ccccc2s1,6.3µM*,nt,nt
Cc1cc(CNCc2c(C(=O)N3CCCCCCC3)nc3ccc(Cl)cn23)nn1C,16µM*,nt,nt
O=C1COc2ccc(C(=O)/C=C/c3ccccc3)cc2N1,?,-23%,-6
CCN=C1SC(CC(=O)NCCc2ccc(OC)cc2)C(=O)N1CC (centres undefined),-4%,-15%,8
CCCc1cc(=O)oc2cc(OCC(=O)N3CCc4ccccc43)ccc12,?,?,-12
COc1cc(C(=O)N2CCCc3ccccc32)cc(OC)c1OC,-3%,-10%,31
COc1cccc2cc(C(=O)N3CCN(C45CC6CC(CC(C6)C4)C5)CC3)c(=O)oc12,?,-28%,?
N#Cc1c(NC(=O)CSc2nc3ccccc3s2)sc2c1CCCC2,?,-18%,7
c1ccc(CCNCc2ccco2)nc1,-4%[13.5 µM],-5%,nt
O=C(Nc1sc2c(c1C(=O)O)CCC2)c1cccs1,?,25µM*,28
CC(=O)c1ccc(OCc2ccc(C(=O)c3ccccc3)cc2)cc1,11µM*,nt,nt
Cc1ccc(COc2cccc3c2CCN(Cc2ccc(F)cc2)C3=O)cc1,11%,-6%,-8
CCNC(=O)CN(Cc1ccccc1)S(=O)(=O)c1ccccc1,-12%,-4%,-24
Cc1cc(OCC#N)nc(N)n1,9%,nt,nt
COCCCNC(=O)c1ccccc1Oc1ccccc1,10%,-21%,?

# Compound activity as filed in PubChem BioAssay.
